Source: PubChem (Broad Institute)
Pf Dd2 inh = P. falciparum Dd2 growth inhibitors, primary screen, SYBR Green fluorescence, single dose replicates | 72 h; active compounds read low | 94,000 compounds, 2.3% hits | activity change, % at 10 µM | AID 1159554, 2015; in the data active = activity change below about -80%; inconclusive = no clear call, values can overlap the other calls
C diff growth = C. difficile growth inhibitors, primary screen, HTS | AID 1259249, 2017 | 86,000 compounds, 0.25% hits | growth activity, negative = inhibition, % at 16 µg/mL (by protocol) | Clostridium difficile clinical isolate growth, OD600, 24 h; active compounds read low;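 active = mean growth activity at or below -80% and every replicate also at or below -80%; inconclusive = mean at or below -80% but some replicate above -80%; inactive = mean growth activity above -80%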
T cruzi growth-1 = T. cruzi intracellular proliferation inhibitors, primary screen, cell-based, beta-gal Tulahuen parasites, NIH3T3 host, luminescence; T. cruzi beta-gal in NIH3T3, GalScreen luminescence, 90 h; AID 624255, 2012; 77,000 compounds, 5.9% hits; inhibition, % at 8.34 µM;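 active = mean inhibition above about 93%, with at least 55% of replicates each passing it, limit read from the data, passing the limit was not always enough; inconclusive = only one of those two conditions holds; inactive = neither condition holds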
T cruzi growth-2 = T. cruzi intracellular proliferation inhibitors, confirmation, cell-based, NIH3T3 host, beta-gal parasite, luminescence, cherry-pick; shares compounds with T cruzi growth-1; T. cruzi beta-gal in NIH3T3, GalScreen luminescence, 90 h; inhibition, % at 8.35 µM; 5,600 compounds, 72% hits;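 active = mean replicate inhibition above about 95% and at least 55% of replicates individually reaching it, limit read from the data; inconclusive = only one of the two criteria is met; inactive = neither criterion is met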
T cruzi growth-3 = inhibitors of intracellular T. cruzi replication, confirmation, NIH3T3 host cells, beta-gal parasites, cherry-pick, set 2. 5,600 compounds, 21% hits. shares compounds with T cruzi growth-1. T. cruzi beta-gal in NIH3T3, GalScreen luminescence, 90 h. AID 651740, 2012. inhibition, % at 2.09 µM;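 active = mean inhibition above about 95%, with at least 55% of replicates also reaching it, limit read from the data; inconclusive = meets just one of the two conditions; inactive = meets neither condition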
3T3 cytotox = cytotoxicity in mouse NIH/3T3 fibroblasts, confirmation, cytotoxicity control for T. cruzi proliferation inhibitor project, cell-based, cherry-pick, single point; 5,600 compounds, 14% hits; shares compounds with T cruzi growth-1; NIH/3T3 viability, CellTiter-Glo ATP luminescence, 90 h; cytotoxicity (signal decrease), % at 8.35 µM;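 active = mean signal decrease across replicates above about 35% based on untreated-well scatter, with enough replicates individually passing, limit read from the data; inconclusive = no rule stated though some were filed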
NIH3T3 tox 2 = NIH/3T3 fibroblast cytotoxicity, confirmation, cytotoxicity control, cell-based, cherry-pick, single point, set 2. shares compounds with T cruzi growth-1. NIH/3T3 viability, CellTiter-Glo ATP luminescence, 90 h. inhibition, % at 24.9 µM. 5,600 compounds, 56% hits. AID 651744, 2012;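 active = mean loss of cell viability signal at or above a set limit, and enough replicates individually reaching it; inconclusive = meets only the mean limit or only the replicate share; inactive = meets neither condition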
A number is an active result. A selection: hits, their analogues and other compounds. The true share with any hit is near 6.8%.

Screening O=C(NC1CCCC1)N1CCCCN2[C@H](CO)[C@@H](c3ccc(-c4cccnc4)cc3)[C@H]2C1 returned Pf Dd2 inh inactive, C diff growth inactive and T cruzi growth-1 inactive.
C[C@@H]1CN([C@@H](C)CO)C(=O)c2cc(-c3cncnc3)cnc2O[C@@H]1CN(C)Cc1ccccc1 was read as Pf Dd2 inh inactive and C diff growth inactive.
CN1C(=O)c2cc(NC(=O)c3cccc(Cl)c3)ccc2OC[C@H]2O[C@@H](CC(=O)NC3CCCCC3)CC[C@@H]21 was read as Pf Dd2 inh inactive and C diff growth inactive.
For COc1cccc(NC(=O)N(C)C[C@@H]2Oc3ncc(C#Cc4ccccc4)cc3C(=O)N([C@@H](C)CO)C[C@@H]2C)c1 the results were Pf Dd2 inh inactive, C diff growth inactive, T cruzi growth-1 inconclusive, T cruzi growth-2 100, T cruzi growth-3 inactive, 3T3 cytotox inactive and NIH3T3 tox 2 inactive.
For C[C@H](CO)N1C[C@H](C)[C@H](CN(C)Cc2ccccc2)Oc2cc(C#Cc3ccccn3)ccc2S1(=O)=O the results were Pf Dd2 inh inactive, C diff growth inactive, T cruzi growth-1 106.8, T cruzi growth-2 108.8, T cruzi growth-3 inactive, 3T3 cytotox inactive and NIH3T3 tox 2 inactive.
`COCC(=O)N1CC(=O)N2[C@@H](CO)[C@@H](c3ccc(C#CC4CC4)cc3)[C@@H]2C1` gave Pf Dd2 inh inactive and C diff growth inactive.
COc1ccc2c3c(n(C)c2c1)[C@@H](CO)N(C(=O)Nc1ccc(F)cc1)CC31CN(Cc2cccnc2)C1 was read as Pf Dd2 inh inactive and C diff growth inactive.
C[C@@H]1CN([C@@H](C)CO)C(=O)c2cc(NC(=O)NC3CCCCC3)ccc2O[C@@H](C)CCCCO[C@@H]1CN(C)C(=O)Nc1ccccc1 was read as Pf Dd2 inh inactive and T cruzi growth-1 inactive.
For COc1ccc2c3c([nH]c2c1)[C@H](CO)N(C)CC31CN(C(=O)c2cccnc2)C1 the results were Pf Dd2 inh inactive and C diff growth inactive.
`CCN(C[C@H]1N[C@H](CO)[C@H]1c1ccc(C2=CCCC2)cc1)C(=O)c1ccncc1` gave Pf Dd2 inh inactive, C diff growth inactive, T cruzi growth-1 104.2, T cruzi growth-2 inactive, T cruzi growth-3 inactive, 3T3 cytotox inactive and NIH3T3 tox 2 inactive.
COCC(=O)NC[C@H]1[C@H](c2ccc(C3=CCCC3)cc2)[C@H](CO)N1C(C)=O was read as Pf Dd2 inh inactive, C diff growth inactive, T cruzi growth-1 inconclusive, T cruzi growth-2 inactive, T cruzi growth-3 inactive, 3T3 cytotox inactive and NIH3T3 tox 2 inactive.
Screening Cc1ccc(S(=O)(=O)Nc2ccc3c(c2)CC(=O)N([C@@H](C)CO)C[C@@H](C)[C@@H](CN(C)S(=O)(=O)c2ccc(C)cc2)O3)cc1 returned Pf Dd2 inh inactive, C diff growth inactive and T cruzi growth-1 inactive.
COc1ccccc1CN(C)C[C@@H]1OCc2ccccc2-c2c(n(C)c3ccccc23)C(=O)N([C@H](C)CO)C[C@@H]1C was read as Pf Dd2 inh inactive and C diff growth inactive.
Screening O=C(C[C@H]1C[C@H]2c3cc(NC(=O)NC4CCCC4)ccc3O[C@H]2[C@@H](CO)O1)NCc1ccc2c(c1)OCO2 returned Pf Dd2 inh inactive and C diff growth inactive.
For COc1ccc(-c2ccc3c(c2)O[C@@H](CN(C)C(=O)Nc2ccccc2F)[C@@H](C)CN([C@H](C)CO)S3(=O)=O)cc1 the results were Pf Dd2 inh -86, C diff growth inactive, T cruzi growth-1 97, T cruzi growth-2 106, T cruzi growth-3 inactive, 3T3 cytotox 48 and NIH3T3 tox 2 39.
`COCC(=O)N1CCCCN2[C@H](C1)[C@H](c1ccc(C#Cc3ccccc3)cc1)[C@@H]2CO` gave Pf Dd2 inh inactive, C diff growth inactive and T cruzi growth-1 inactive.
Screening CC(C)C#Cc1ccc2c(c1)O[C@H](CN(C)Cc1ccccc1)[C@@H](C)CN([C@@H](C)CO)S2(=O)=O returned Pf Dd2 inh inactive, C diff growth inactive, T cruzi growth-1 106, T cruzi growth-2 inactive, T cruzi growth-3 103, 3T3 cytotox inactive and NIH3T3 tox 2 106.
`C[C@@H]1CN([C@@H](C)CO)C(=O)c2cc(NC(=O)Nc3ccccc3)ccc2O[C@@H](C)CCCCO[C@@H]1CN(C)S(=O)(=O)c1ccccc1` gave Pf Dd2 inh inactive and T cruzi growth-1 inactive.
Screening C[C@@H]1CCCCO[C@H](CN(C)Cc2ccc(Cl)c(Cl)c2)[C@@H](C)CN([C@@H](C)CO)C(=O)c2cc(NC(=O)CCC(F)(F)F)ccc2O1 returned Pf Dd2 inh -95, C diff growth inactive, T cruzi growth-1 98, T cruzi growth-2 inconclusive, T cruzi growth-3 114, 3T3 cytotox inactive and NIH3T3 tox 2 106.
N#C[C@@H]1[C@@H](c2ccc(C#Cc3ccccc3F)cc2)[C@H](CO)N1C(=O)C1CCCCC1 was read as Pf Dd2 inh inactive, C diff growth inactive and T cruzi growth-1 inactive.
For CCCNC(=O)[C@H]1[C@H](CO)[C@H]2Cn3c(ccc(-c4cccc(F)c4)c3=O)[C@@H]1N2C(C)=O the results were Pf Dd2 inh inactive, C diff growth inactive and T cruzi growth-1 inactive.
Screening C[C@@H]1CN([C@H](C)CO)C(=O)c2cccc(NC(=O)C3CCOCC3)c2O[C@H]1CN(C)C(=O)Nc1ccc(F)cc1 returned Pf Dd2 inh inactive, C diff growth inactive and T cruzi growth-1 inactive.
`Cc1ccccc1S(=O)(=O)N1[C@@H](C#N)[C@@H](c2ccc(C#CC3CCCC3)cc2)[C@@H]1CO` gave Pf Dd2 inh inactive and C diff growth inactive.
O=C(NC1CCCC1)N1CCCCN2[C@H](CO)[C@H](c3ccc(-c4cncnc4)cc3)[C@@H]2C1 was read as Pf Dd2 inh inactive, C diff growth inactive, T cruzi growth-1 102, T cruzi growth-2 inactive, T cruzi growth-3 inactive, 3T3 cytotox inactive and NIH3T3 tox 2 inactive.
Screening O=C(C1CCC1)N1CC2(C1)[C@@H](c1ccccc1)[C@@H](CO)N2C(=O)c1ccccn1 returned Pf Dd2 inh inactive and C diff growth inactive.
Screening CS(=O)(=O)N1[C@@H](C#N)[C@H](c2ccc(C#CC3CCCC3)cc2)[C@@H]1CO returned Pf Dd2 inh inactive, C diff growth inactive, T cruzi growth-1 inconclusive, T cruzi growth-2 inactive, T cruzi growth-3 inactive, 3T3 cytotox inactive and NIH3T3 tox 2 inactive.
